Results reported in the supplement of paper PMC10720658.
± gives the standard deviation of the averaged measurements.

test system: AEK1 (Tb927.3.2440); assay: percent reduction in TR-FRET probe signal relative to DMSO control; higher = stronger displacement of ATP-site probe (binding); conditions: 1 µM; incubation time 1 h

| Compound | percent reduction in TR-FRET probe signal [%] |
| --- | --- |
| COc1nccc(-c2c(-c3ccc(F)cc3)ncn2[C@H]2CC[C@H](O)CC2)n1 | -2.94 ± 9.9 |
| NC(=O)Nc1sc(-c2ccc(F)cc2)cc1C(N)=O | 10.6 ± 8.8 |
| CN1CCN(c2ccc(-c3ccncc3-c3cc(F)c(O)c(F)c3)cc2)CC1 | 1.75 ± 5.2 |
| O=[N+]([O-])c1cnc(Sc2nnc(O)n2-c2ccc3c(c2)OCCO3)s1 | 0.0867 ± 3.4 |
| O=C(O)c1ccc(-c2c[nH]c3ncc(-c4ccccc4)cc23)cc1C1CCCC1 | -2.47 ± 9.6 |
| O=C(Nc1cccc(Nc2ncc(Br)c(NCCc3cnc[nH]3)n2)c1)N1CCCC1 | 52.9 ± 12 |
